Biological target: T1, TALE1-HN (CACNA1C site 1 activator) (Xanthomonas (engineered), UniProt P14727 SEQ:1-983)
T1 chain: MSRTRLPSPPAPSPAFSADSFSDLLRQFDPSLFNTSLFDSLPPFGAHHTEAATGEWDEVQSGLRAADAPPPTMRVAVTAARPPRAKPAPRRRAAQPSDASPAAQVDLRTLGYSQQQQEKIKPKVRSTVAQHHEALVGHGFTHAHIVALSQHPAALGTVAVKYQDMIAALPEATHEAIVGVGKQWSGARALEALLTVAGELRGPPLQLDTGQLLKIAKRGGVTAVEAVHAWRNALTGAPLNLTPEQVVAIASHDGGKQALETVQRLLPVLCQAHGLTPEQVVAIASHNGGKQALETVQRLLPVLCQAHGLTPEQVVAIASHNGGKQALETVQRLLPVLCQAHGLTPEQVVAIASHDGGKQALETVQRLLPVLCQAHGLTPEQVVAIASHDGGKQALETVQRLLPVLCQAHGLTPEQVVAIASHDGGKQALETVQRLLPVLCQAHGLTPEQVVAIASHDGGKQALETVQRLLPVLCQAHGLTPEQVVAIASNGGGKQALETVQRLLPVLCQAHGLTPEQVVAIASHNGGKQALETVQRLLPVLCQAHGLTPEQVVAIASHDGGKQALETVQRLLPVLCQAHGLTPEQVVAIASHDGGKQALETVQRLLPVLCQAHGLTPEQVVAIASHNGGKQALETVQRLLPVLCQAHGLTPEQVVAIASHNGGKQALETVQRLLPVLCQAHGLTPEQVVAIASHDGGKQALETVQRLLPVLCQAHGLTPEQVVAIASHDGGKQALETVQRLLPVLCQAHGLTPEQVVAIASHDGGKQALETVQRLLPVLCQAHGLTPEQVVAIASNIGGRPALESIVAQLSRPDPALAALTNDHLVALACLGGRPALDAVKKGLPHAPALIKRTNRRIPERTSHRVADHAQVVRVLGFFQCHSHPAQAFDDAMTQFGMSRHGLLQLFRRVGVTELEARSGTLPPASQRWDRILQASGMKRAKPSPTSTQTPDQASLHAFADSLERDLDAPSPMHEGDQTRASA
Assay: cell_activity; luciferase reporter
Conditions: tags: VP64, 2A-GFP; dsDNA, one strand shown
Description: TALEs using NN, NK, NH, and HN as the G-targeting RVD were synthesized to target two distinct 18 bp target sites in the human CACNA1C locus. Changes in mRNA are measured using qRT-PCR as described previously. VP64, VP64 transcription activation domain. All results are collected from three independent experiments in HEK 293FT cells. Error bars indicate s.e.m.; n=3. FIG. 19(b) discloses SEQ ID NOS 63 and 62, respectively, in order of appearance.
To determine whether NH and HN are suitable replacements for NN as the G-specific RVD, specificity and activity strength of NN, NK, NH, and HN were directly compared. Two 18 bp targets within the CACNA1C locus in the human genome were chosen and four TALEs for each target were constructed, using NN, NK, NH, or HN as the G-targeting RVD (FIG. 19a). […] For each CACNA1C target site, four luciferase reporters were constructed: wild type genomic target, and wild type target with 2, 4, or all guanines mutated into adenines (FIG. 19a, G-to-A reporters), and compared the activity of each TALE using these reporters (FIG. 19a). […] Thus, focus was placed on the RVDs NN, NK, and NH in subsequent experiments to assess their usefulness in modulating transcription at endogenous human genome targets.

Row | Sequence | binding signal
1 | TCAACCCCTGCCGGCCCA | 30.8 % reduction vs wild-type site
